Assay outcomes: PubChem, several laboratories
MEX-5 binding: C. elegans MEX-5 TCR-2 RNA binding activity; Q9XUB2; MEX-5/FITC-TCR2 RNA binding, fluorescence polarization; hits give low values; activity score (negative = inhibition of binding), % at 10 µM; 0.38% of 300,000 active; AID 1832;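 active means inhibition past about -25% in most replicates, and total fluorescence under double the plate's negative control median, limit read from the data; inconclusive means replicates evenly split on the limit, or fluorescence at least double controls; inactive means too little inhibition in most replicates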
eLon inh: E. coli protease La inhibition; purified E. coli Lon protease, fluorescence polarization; AID 602123; inhibition, % at 7.94 µM; P0A9M0; 0.42% of 360,000 active; in the data active means inhibition above about 13%, passing the limit was not always enough
Target sequence (P0A9M0 whole entry, looked up): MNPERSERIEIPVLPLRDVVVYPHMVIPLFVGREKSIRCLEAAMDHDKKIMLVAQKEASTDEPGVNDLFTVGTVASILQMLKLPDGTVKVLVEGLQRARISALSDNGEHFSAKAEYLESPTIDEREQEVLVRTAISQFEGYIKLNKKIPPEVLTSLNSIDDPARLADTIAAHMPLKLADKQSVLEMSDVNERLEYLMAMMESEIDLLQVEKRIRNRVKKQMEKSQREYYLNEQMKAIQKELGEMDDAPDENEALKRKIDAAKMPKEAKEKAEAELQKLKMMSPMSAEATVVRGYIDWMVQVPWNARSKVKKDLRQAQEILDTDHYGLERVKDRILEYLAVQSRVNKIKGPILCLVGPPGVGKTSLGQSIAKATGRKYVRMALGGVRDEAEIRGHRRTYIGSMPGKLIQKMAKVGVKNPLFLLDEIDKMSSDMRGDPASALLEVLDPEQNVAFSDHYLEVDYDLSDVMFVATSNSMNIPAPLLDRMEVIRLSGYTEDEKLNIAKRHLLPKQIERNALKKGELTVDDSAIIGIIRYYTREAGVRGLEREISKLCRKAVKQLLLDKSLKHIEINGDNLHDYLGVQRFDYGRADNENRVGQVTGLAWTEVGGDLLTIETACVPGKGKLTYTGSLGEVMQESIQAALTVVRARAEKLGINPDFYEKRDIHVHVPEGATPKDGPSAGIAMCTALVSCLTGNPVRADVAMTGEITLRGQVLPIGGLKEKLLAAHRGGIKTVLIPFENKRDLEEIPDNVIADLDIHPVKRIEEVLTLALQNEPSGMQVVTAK
GLD-1 RNA inh: GLD-1-TGE RNA interaction inhibition (C. elegans); 0.44% of 320,000 active; Q17339; inhibition, % at 5.96 µM; purified GLD-1 + fluorescein TGE RNA, fluorescence polarization; AID 2280;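 active means percent inhibition above a per-plate cutoff, the plate mean of test compounds plus 3 SD, cut at about 30% in these data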
EBV gp42 inh: EBV gp42 inhibition; 0.42% of 220,000 active; Q1HVG2; Fluorescence polarization binding assay, mP read-out; AID 1085; inhibition, % (tested at 21.74 µM); in the data active means inhibition above about 50%
Bcl-xL primary: inhibitors of human Bcl-xL; GST-Bcl-xL / FITC-Bim BH3 peptide fluorescence polarization; inhibition, % at 10.9 µM; 0.7% of 320,000 active; AID 2129;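 active means inhibition above the mean of all tested compounds plus 3 SD, cutoff set per campaign, cut at about 30% in these data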;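 further: inhibitors lower millipolarization by displacing the labeled peptide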
Large screens that a line does not name were inactive. In the library only some 1.3% were active in any assay of this set; here they are far more common.

CC1(C)CC(=O)C2=C(C1)Nc1cc3c(cc1C2c1ccc2c(c1)OCO2)OCO3 (configuration not stated)	none
O=C(c1sc2ccccc2c1Cl)N1CCN(CCc2ccccn2)CC1	none (no result: EBV gp42 inh)
CS(=O)(=O)N1CCCCC1c1cc(C(=O)Nc2ccccc2Cl)no1 (configuration not stated)	none (no result: MEX-5 binding, GLD-1 RNA inh, EBV gp42 inh, Bcl-xL primary)
Cc1cc2nc(C(C)(C)C)c(Cc3ccccc3)n2c(C)c1Br	none (no result: MEX-5 binding, GLD-1 RNA inh, EBV gp42 inh, Bcl-xL primary)
CC(=O)Nc1ccc(-c2ccnc3c2CC(C)(C(=O)Nc2ccc(Cl)cc2)O3)cc1 (configuration not stated)	none (no result: MEX-5 binding, GLD-1 RNA inh, EBV gp42 inh, Bcl-xL primary)
N#C/C(=C/c1ccco1)C(N)=S	Bcl-xL primary 35
CC1(C)Cc2c(C#N)c(N3CCN(C(=O)c4ccco4)CC3)nc(-c3ccco3)c2CS1	Bcl-xL primary 35
COc1ccc(CN2C(=O)Cc3c2nc(N)c2c(N)nc(N4CCOCC4)c(C#N)c32)cc1	Bcl-xL primary 38
CC(OC(=O)Cc1ccsc1)C(=O)Nc1ccc(C(N)=O)cc1 (configuration not stated)	none (no result: MEX-5 binding, EBV gp42 inh)
CCOC(=O)/C(C#N)=C\c1cc(C)n(-c2ccccc2)c1C	none
Nc1ccc(C(=O)N/N=C/c2sc(N3CCOCC3)nc2-c2ccccc2)cc1	none
C=CCc1cccc2cc(C(=O)Nc3ccc(S(=O)(=O)Nc4nnc(CC)s4)cc3)c(=O)oc12	EBV gp42 inh 73.1
O=C(CSc1nnc(SCc2ccccc2)s1)N/N=C/C=C\c1ccco1	EBV gp42 inh 53.2
Oc1c(C=Nc2ccccc2)sc(=S)n1Cc1ccccc1	MEX-5 binding -43.5
CCOC(=O)c1cc(C#N)c(SCC(N)=O)[nH]c1=O	Bcl-xL primary 38.4
CCCCOc1ccc2c(c1)C(=O)c1cc(O)ccc1-2	GLD-1 RNA inh 139.2
N#C/C(=C\c1ccc(Cl)cc1)C(=O)Nc1cccnc1	none
CCSc1sccc1C1C(C#N)=C(N)N(c2cccnc2)C2=C1C(=O)CCC2 (configuration not stated)	Bcl-xL primary 31
COc1ccc2nc(C)cc(N3CCOCC3)c2c1	EBV gp42 inh 84
O=C(N/N=C/c1c[nH]c2ccccc12)c1cccc(Cl)c1	none (no result: EBV gp42 inh)
COc1ccc(S(=O)(=O)N2CCOC2CNC(=O)C(=O)NCc2ccc3c(c2)OCO3)cc1 (configuration not stated)	none (no result: EBV gp42 inh)
O=C(NN=Cc1ccccc1Cl)c1ccc([N+](=O)[O-])cc1	none (no result: MEX-5 binding, GLD-1 RNA inh, EBV gp42 inh, Bcl-xL primary)
Cc1ccc(S(=O)(=O)Nc2nc3ccccc3nc2N2CCOCC2)cc1	none (no result: MEX-5 binding, EBV gp42 inh, Bcl-xL primary)
O=Cc1cc(N=Nc2ccc(S(=O)(=O)O)cc2)ccc1O	none (no result: EBV gp42 inh)
COc1cccc(CNC(=O)[C@@H]2CCCN2C(=O)[C@H]2CCCCN2C(=O)c2ccc(Cl)cc2)c1	none (no result: MEX-5 binding, GLD-1 RNA inh, EBV gp42 inh, Bcl-xL primary)
Cc1cc(Nc2ccc(O)cc2)ccc1N	Bcl-xL primary 36 (no result: MEX-5 binding, eLon inh, EBV gp42 inh)
O=C(/C=C/c1ccc(N2CCC(c3ccccc3)=N2)cc1)c1ccccc1	EBV gp42 inh 53, Bcl-xL primary 34 (no result: eLon inh)
Cc1ccc(O)c(N=CC2=C(O)c3ccccc3C2=O)c1	Bcl-xL primary 38
CN(CC(=O)Nc1ccccc1Cl)C1CCCCC1	none (no result: EBV gp42 inh)
COc1ccc(S(=O)(=O)NC2CC2)cc1-n1cnnn1	none
COc1cccc(CN2CCC(n3nccc3NC(=O)CCOc3ccccc3)CC2)c1O	none (no result: EBV gp42 inh)
CC1=NN(c2ccc(C)cc2)C(=O)/C1=C/c1ccc(-c2cc([N+](=O)[O-])ccc2O)o1	none (no result: GLD-1 RNA inh, EBV gp42 inh, Bcl-xL primary)
Cc1nc(CN2CCCCC2)cc(=O)[nH]1	none
CN(C)/C=C1\SC(=S)N(c2ccc(F)cc2)C1=O	none
CCCCCC(=O)N1CCCCC1	none
Clc1ccccc1OCCCOc1cccc2cccnc12	none (no result: EBV gp42 inh)
COc1ccc2cc(/C=C3\SC(=S)NC3=O)c(N3CCOCC3)nc2c1	MEX-5 binding -26.1
Cc1cc(C(F)(F)F)c(C#N)c(SCC(=O)Nc2nc3ccccc3s2)n1	Bcl-xL primary 37
Cn1c(SCC(=O)Nc2ccc3nc(SCC(=O)N4CCCC4)sc3c2)nnc1-c1ccccc1	EBV gp42 inh 83 (no result: eLon inh)
CCCCn1c(N)c(N(CC(C)C)C(=O)c2cccs2)c(=O)[nH]c1=O	none (no result: EBV gp42 inh)
COC(CNC(=O)C1CCN(S(=O)(=O)c2ccc3nc4c(c(C(=O)O)c3c2)CC(C)CC4)CC1)OC (configuration not stated)	Bcl-xL primary 31.4 (no result: EBV gp42 inh)
Cc1ccccc1C1C(C#N)=C2N=C(N)c3c(sc4c3CCCCC4)N2C2=C1C(=O)CC(C)(C)C2 (configuration not stated)	GLD-1 RNA inh 48.2, Bcl-xL primary 54.6
NC(=O)c1sc2nc3c(c(-c4ccco4)c2c1N)CCCC3	none
Cc1ccccc1N1CCN(C2CCCN(C(=O)c3ccsc3)C2)CC1 (configuration not stated)	none (no result: GLD-1 RNA inh, EBV gp42 inh, Bcl-xL primary)
O=c1cc(-c2ccc([N+](=O)[O-])cc2)nc2cc(-c3ccc(Cl)cc3)[nH]n12	EBV gp42 inh 83 (no result: MEX-5 binding, eLon inh)
CCOC(=O)c1cc(C#N)c(SCC(=O)O)[nH]c1=O	none
O=S(=O)(c1cccc(-c2csc(-c3cccnc3)n2)c1)N1CCOCC1	MEX-5 binding -27.3
Cc1ccccc1Nc1nc(Cl)c(C=O)s1	MEX-5 binding -41
C#CC(=O)CC1(CN(Cc2ccccc2)C(=O)OC(C)(C)C)CCCCC1	none (no result: MEX-5 binding, GLD-1 RNA inh, EBV gp42 inh, Bcl-xL primary)
CCCCOC(=O)c1ccc(N=Nc2c(C)c(C#N)c(O)[nH]c2=O)cc1	MEX-5 binding -63.4
CC(C)c1ccc(C(O)P(=O)(OC2CCCCC2)OC2CCCCC2)cc1 (configuration not stated)	Bcl-xL primary 35
O=C1C=CC(=O)C(C2=C3C(=O)N(CCc4ccccc4)CC(=O)N3CCC2)=C1	MEX-5 binding -47.3 (no result: eLon inh)
Cc1ccc2[nH]c(=O)c(C(c3nnnn3CC3CCCO3)N3CCCc4ccccc43)cc2c1 (configuration not stated)	Bcl-xL primary 42
Cc1cnc(C(=O)NNC(=O)c2ccc(Br)cc2)cn1	MEX-5 binding -41.3 (no result: EBV gp42 inh)
c1ccc(COc2ccc(-c3cc4nc(NCCN5CCOCC5)ccn4n3)cc2)cc1	none (no result: MEX-5 binding, GLD-1 RNA inh, EBV gp42 inh, Bcl-xL primary)
Cc1ccc(C)c(N2N=C(C(=O)N(CC(C)C)c3c(N)n(Cc4ccccc4)c(=O)[nH]c3=O)CCC2=O)c1	GLD-1 RNA inh 61 (no result: EBV gp42 inh)
O=C(O)CCCN1C(=O)/C(=C\c2ccc(-c3nc4ccccc4s3)o2)SC1=S	MEX-5 binding -55.6
COc1ccc(-n2cccc2/C=C2\C(=N)N3N=C(c4ccco4)SC3=NC2=O)cc1	EBV gp42 inh 76
Cc1nc(SCC(=O)Nc2nc3ccccc3s2)c(C#N)c(C)c1C	none
CC(=O)N/N=C/c1cc(C)n(-c2ccc(Br)cc2)c1C	none
CCN(CC(=O)Nc1c(C(=O)OC)[nH]c2ccc(Cl)cc12)c1ccc2c(c1)OCO2	Bcl-xL primary 49
